# Records with an inconclusive call do not appear. Unmarked numbers belong to inactive results. Activity calls are given as the source filed them. Calls follow the shape of the dose curve; as a rule, active = well fitted inhibition curve with a large enough effect; inconclusive = small, poorly fitted or top-dose-only effect; inactive = no such curve, though single readings can be large or run the other way.
# Assay: qHTS Screen of the MIPE 4.0 Collection Against Ewings Sarcoma (RDES) (AID 1259252); also: nearly all actives have a fitted effect of over 35% in size;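 as to viability (percent of control): 100% = DMSO-treated cells and 0% = medium-only wells without cells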
# Details: RD-ES Ewing sarcoma viability, CellTiter-Glo, 48 h; series mostly up to 45.8 µM; viability (percent of control): at the top concentration
# Text: There is a large unmet medical need for treatments for Ewing sarcoma, a pediatric sarcoma. We sought to identify compounds that inhibited Ewing sarcoma cells in vitro with the goal to then test promising drugs in two drug combinations in vitro to look for synergistic drug combinations. Promising combinations would then proceed to additional validation, including in vivo testing.
# Using the NCATS developed oncology compound library called the Mechanism of Interrogation Plate (MIPE), four Ewing sarcoma cell lines were evaluated (TC32, TC71, RDES, EW8). Compounds, in a 12-point titration series, were incubated with cells for 48 hours and the read out was cell viability (CellTiter-Glo from Promega). These initial experiments were used to select appropriate concentrations of each single agent for subsequent two-drug matrix combinations such that the concentrations in the matrices would span both activity and non-activity.
# Cells, in the log phase of growth, were seeded in 5 uL of RPMI plus 5% FBS, […] L-glutamine, 100 U/ml penicillin and 100 ug/ml streptomycin into 1536-well solid-bottom white tissue culture treated Greiner Bio One Plates (789173-F) using a MultiDrop Combi (Thermofisher Scientific) dispenser and a small sterile cassette. One column was media alone to be used as a :"no cells" control. The plates were then covered with sterilized stainless steel gasketed lids from Kalypsys. After allowing cells to attach for 4 hours, 23 nL of test compound or control (negative control DMSO and positive control 9.2 uM Bortezomib-final) were added from a 1536-well polypropylene compound source plate to each well using a 1536 head pin tool from Kalypsys. Cells were then incubated for 48 hours at 37C, 95% relative humidity and 5% CO2. After 48 hours, plates were removed from the incubator and 3 uL of CellTiter-Glo (Promega) was added using an Aurora Flying Reagent Dispenser Bioraptor. Plates were incubated at room temperature for 10 minutes prior to reading the luminescence on the Viewlux (PerkinElmer). The relative luciferase units are used to calculate the percent activity using the activity of DMSO in the cells and no cells columns for normalization of no inhibition and full inhibition respectively.
# Potency is read from the fitted curve at half-maximal effect.
Structure (SMILES),Potency,viability (percent of control)
COc1ccc(C2Sc3ccccc3N(CCN(C)C)C(=O)C2OC(C)=O)cc1 (stereo not given),18.7 µM (active),
O=c1c(O)c(-c2ccc(O)cc2)oc2cc(O)cc(O)c12,16.6 µM (active),
COc1ccc(-c2cc(=O)c3c(O)cc(O)cc3o2)cc1O,5.26 µM (active),
CC(=O)Nc1ccc([C@H](C)C(=O)Nc2ncc(C(C)C)s2)cc1,2.96 µM (active),
CCCCCN(C)CCC(O)(P(=O)(O)O)P(=O)(O)O,,119%
Nc1nc(F)nc2c1ncn2[C@@H]1O[C@H](COP(=O)(O)O)[C@@H](O)[C@H]1O,11.8 µM (active),
O=C(O)c1cc(O)c2c(c1)C(=O)c1cccc(O)c1C2=O,,125% [at 92.2 µM]
c1ccc2c(Cc3c[nH]c4ccccc34)c[nH]c2c1,2.64 µM (active),
CCn1cc(C(=O)O)c(=O)c2ccc(C)nc21,,110%
CCCCCNC(=O)N1CCC(CN(Cc2ccc(Cl)cc2)Cc2ccc([N+](=O)[O-])s2)C1 (stereo not given),20.9 µM (active),
Nc1ncnc2c1ncn2[C@@H]1O[C@@H](CO)[C@H](O)[C@H]1O,,119%
C[N+]1(C)[C@@H]2CC(OC(=O)[C@H](CO)c3ccccc3)C[C@H]1[C@H]1O[C@@H]12 (stereo not given in full),,116%
CC=CC[C@@H](C)C(=O)[C@H]1C(=O)N[C@@H](C(C)C)C(=O)N(C)CC(=O)N(C)[C@@H](CC(C)C)C(=O)N[C@@H](C(C)C)C(=O)N(C)[C@@H](CC(C)C)C(=O)N[C@@H](C)C(=O)N[C@H](C)C(=O)N(C)[C@@H](CC(C)C)C(=O)N(C)[C@@H](CC(C)C)C(=O)N(C)[C@@H](C(C)C)C(=O)N1C,18.7 µM (active),
COc1ccc(-c2coc3cc(O)ccc3c2=O)cc1,,119%
O=C(O)c1ccccc1C(=O)Nc1ccc(-c2ccccc2)cc1,,119%
COc1cccc(-c2cc(=O)c3ccccc3o2)c1N,,114%
O=c1c(-c2ccc(O)cc2)coc2cc(O)ccc12,11.8 µM (active),
CC(C)(C)COc1ccc(-n2cc(C(=O)O)cn2)cc1C#N,,112%
Cc1ccccc1C(C(=O)NC1CCCCC1)N(C(=O)Cn1ccnc1C)c1cccc(F)c1 (stereo not given),,89.8%
COc1cc2nc(-c3ccc(N4CCN(C)CC4)cc3)nc(NCCN3CCOCC3)c2cc1OC,0.0166 µM (active),

Structure (SMILES),Potency,viability (percent of control)
O=C(O)C=Cc1ccc(O)c(O)c1,8.33 µM (active),
O=C(CCc1ccc(O)cc1)c1c(O)cc(O)cc1O[C@@H]1O[C@H](CO)[C@H](O)[C@H](O)[C@H]1O,,113%
O=c1cc(-c2ccccc2)oc2cc(O)c(O)c(O)c12,20.9 µM (active),
O=c1cc(-c2ccc(O)cc2)oc2cc(O)cc(O)c12,18.7 µM (active),
C[C@@H]1CCN(C(=O)CC#N)C[C@H]1N(C)c1ncnc2[nH]ccc12,,115%
CC(=Cc1ccccc1)C=C1SC(=S)N(CC(=O)O)C1=O,,121%
CC(=O)Oc1cc2c(s1)CCN(C(C(=O)C1CC1)c1ccccc1F)C2 (stereo not given),2.35 µM (active),
Clc1ccc(C(c2ccc(Cl)cc2)n2cc[n+](CC(OCc3ccc(Cl)cc3Cl)c3ccc(Cl)cc3Cl)c2)cc1 (stereo not given),16.6 µM (active),
O=c1c(-c2ccc(O)cc2)coc2cc(OC3O[C@H](CO)[C@H](O)[C@H](O)[C@H]3O)cc(O)c12 (stereo not given in full),3.72 µM (active),
CCOC1OC(=O)C[C@H]1NC(=O)[C@@H]1CCCN1C(=O)[C@@H](NC(=O)c1ccc(N)c(Cl)c1)C(C)(C)C (stereo not given in full),,114%
Cc1nc(N)sc1-c1ccnc(Nc2ccc(N3CCOCC3)cc2)n1,18.7 µM (active),
CC[C@]1(O)C[C@@H]2CN(CCc3c([nH]c4ccccc34)[C@@](C(=O)OC)(c3cc4c(cc3OC)N(C=O)[C@@H]3C45CCN4CC=C[C@](CC)([C@H]45)[C@@H](OC(C)=O)[C@]3(O)C(=O)OC)C2)C1 (stereo not given in full),16.6 µM (active),
CC(=O)N(C)C1(c2ccccc2)CCN(CCC[C@]2(c3ccc(Cl)c(Cl)c3)CCCN(C(=O)c3ccccc3)C2)CC1,26.4 µM (active),
O=C(CCN1CCN(C(=O)OCc2cc(Cl)cc(Cl)c2)CC1)c1ccc2[nH]c(=O)oc2c1,,120%
CC1(C)CCC2=C(O1)c1ccccc1C(=O)C2=O,26.4 µM (active),
CC[C@@]1(O)C[C@H](O[C@H]2C[C@H](N(C)C)[C@H](O[C@H]3C[C@H](O)[C@H](O[C@H]4CCC(=O)[C@H](C)O4)[C@H](C)O3)[C@H](C)O2)c2c(cc3c(c2O)C(=O)c2c(O)cccc2C3=O)[C@@H]1C(=O)OC,0.59 µM (active),
Clc1ccc(CCC(Cn2ccnc2)Sc2c(Cl)cccc2Cl)cc1 (stereo not given),,79.8%
CCc1ccc(OCc2ccccc2C(=O)Nc2ccc3nc(C)cc(N)c3c2)cc1,9.35 µM (active),
C[N+](C)(C)CC(=O)O,,117%
COc1ccc(Cc2nccc3cc(OC)c(OC)cc23)cc1OC,20.9 µM (active),

# — PubChem BioAssay (NCATS)
